In the library only some 1.2% were active in any assay of this set; here they are far more common.
AMA1-RON2 inh – AMA1-RON2 (P. falciparum) interaction inhibition | AlphaScreen AMA1-biotinylated RON2 peptide binding | Potency, µM (series often up to 58.2 µM), inactives show at the top dose activity change, negative = inhibition, most hits filed as inhibitors | 360,000 compounds, 0.2% hits;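 note: potency is the fitted concentration of half-maximal effect; 0% = vehicle wells and -100% = peptide control; nearly all actives have a fitted effect of over 45% in size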
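AMA1 (3D7) with his tag at 25 nM final met compounds first, then biotinylated RON2 peptide at 25 nM; detection used donor plus acceptor beads, 10 µg/mL apiece, read by AlphaScreen after 30 min at room temperature.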
FBPA Giardia inh – inhibitors of Giardia lamblia fructose-1,6-bisphosphate aldolase. A8B2U2. purified Giardia FBPA. Potency, µM (titrated, usually from 59.6 µM), without a hit: at the top dose activity, negative = inhibition, hits mostly inhibitors. 290,000 compounds, 0.71% hits. AID 2451; note: potency is the fitted concentration of half-maximal effect; % is set by controls: 0 for no effect and ±100 for the full control effect; nearly all actives have a fitted effect of over 55% in size
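Giardia FBPA (40 nM reagent) was preincubated 10 min at RT with compound (up to 57.5 uM final), then substrate plus GAPDH/TPI/NAD/arsenate coupling system with diaphorase/resazurin was added; resorufin fluorescence (525/598 nm) was read after 20 min.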
LmPK inh – inhibitors of Leishmania mexicana pyruvate kinase; Q27686; purified LmPK, Kinase-Glo ATP luminescence, 1 h; Potency, µM (doses to about 57.5 µM), for inactives: at the top dose activity change, negative = inhibition, most hits filed as inhibitors; 290,000 compounds, 0.37% hits; note: potency is the fitted concentration of half-maximal effect; % is set by controls: 0 for no effect and ±100 for the full control effect
Target sequence (Q27686 whole entry, looked up): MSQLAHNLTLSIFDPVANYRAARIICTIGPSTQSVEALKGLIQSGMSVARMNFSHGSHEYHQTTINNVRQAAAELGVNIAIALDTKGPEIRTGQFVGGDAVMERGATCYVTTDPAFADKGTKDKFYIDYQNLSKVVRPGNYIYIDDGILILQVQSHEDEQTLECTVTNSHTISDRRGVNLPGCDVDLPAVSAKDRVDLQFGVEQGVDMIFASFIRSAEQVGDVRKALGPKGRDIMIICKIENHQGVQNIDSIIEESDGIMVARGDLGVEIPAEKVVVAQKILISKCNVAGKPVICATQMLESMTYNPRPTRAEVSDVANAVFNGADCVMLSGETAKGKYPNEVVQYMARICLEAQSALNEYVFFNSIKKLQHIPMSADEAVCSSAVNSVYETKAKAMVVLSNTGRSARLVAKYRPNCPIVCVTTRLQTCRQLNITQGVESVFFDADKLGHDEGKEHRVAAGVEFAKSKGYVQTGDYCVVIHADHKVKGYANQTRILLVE
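qHTS format; LmPK 0.1 nM; substrates PEP 0.5 mM and ADP 0.1 mM. One-hour room-temperature incubation, then coupled luciferase luminescence; 0.5 nM enzyme wells mark activation.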
Tb PYK inh – inhibitors of Trypanosoma brucei pyruvate kinase; TbPYK enzyme, Kinase-Glo Plus ATP luminescence, 45 min; AID 624173; 410,000 compounds, 0.12% hits; Potency, µM (titrated, usually from 76.8 µM), inactives show top-dose activity, negative = inhibition, hits mostly inhibitors; note: potency is the fitted concentration of half-maximal effect; % is set by controls: 0 for no effect and ±100 for the full control effect; nearly all actives have a fitted effect of over 50% in size
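T. brucei PYK with substrate was exposed to pin-transferred compounds across a concentration series, then started with 130 uM ADP (final). After 45 min at room temperature, Kinase-Glo Plus luminescence was read, normalized and curve-fitted.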
NS1 function inh – influenza NS1 inhibition | Potency, µM (highest dose often 46.1 µM), for inactives: top-dose activity, positive = more growth | 270,000 compounds, 0.4% hits | AID 2326; calls by dose curve; note: potency is the fitted concentration of half-maximal effect; actives are rising curves; nearly all actives have a fitted effect of over 50% in size
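OD600 was taken as the measure of yeast growth restored by compound in an NS1-expressing S. cerevisiae strain. Cells had been washed out of glucose medium and diluted 1:100 into galactose -URA medium, pH 6.0.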
Flu NS1 inh – validation of influenza NS1 protein function inhibitors; shares compounds with NS1 function inh; influenza NS1 function cell assay, 15-point titration; activity change, negative = inhibition, % at 32.9 µM; 1,400 tested, under 10 active; AID 492980; calls by dose curve; note: 0% is about no effect
Flu PR8 replic – influenza NS1 inhibitors: inhibition of influenza A/PR/8/34 replication | 95 compounds, 30% hits | MDCK infected influenza A/PR/8/34, virus titer TCID50; active compounds read low | shares compounds with NS1 function inh | virus titer (log TCID50), log10 TCID50 at 5 µM; call rule not given here
* hit, by the source's call; [ ] = another dose, or the depositor's remark. Unless noted, calls come from the whole dose curve; as a rule, active = well fitted curve in the direction sought with a large enough effect; inconclusive = small, poorly fitted or top-dose-only effect, or another doubt; inactive = no such curve, though single readings can be large; an effect the other way counts as inactive or inconclusive.

How did COc1ccc(-c2cn[nH]c2-c2ccc(OCc3ccc([N+](=O)[O-])cc3)cc2O)cc1OC do in these assays?
AMA1-RON2 inh: 86%; FBPA Giardia inh: -4%; LmPK inh: 7%; Tb PYK inh: 2%; NS1 function inh: inconclusive; Flu NS1 inh: -14

What do the screens show for `CCN=C1S/C(=C\c2cn(C(C)=O)nc2-c2ccccc2)C(=O)N1CC`?
AMA1-RON2 inh: -1%; FBPA Giardia inh: -1%; LmPK inh: 2%; Tb PYK inh: 5%; NS1 function inh: -3%

Results for O=S(=O)(/N=C(/Nc1cccc2ccccc12)c1ccccc1)c1cccs1 ?
AMA1-RON2 inh: -1%; FBPA Giardia inh: -5%; LmPK inh: 4%; Tb PYK inh: -6%; NS1 function inh: 14µM*; Flu NS1 inh: -13

What do the screens show for `N[C@H](C(=O)O)[C@@H]1C[C@@H]1C(=O)O`?
FBPA Giardia inh: -3%

Results for O=C(COC(=O)c1ccc[nH]c1=O)Nc1ccc(S(=O)(=O)N2CCCC2)cc1 ?
AMA1-RON2 inh: -7%; FBPA Giardia inh: 0%; LmPK inh: 3%; Tb PYK inh: 0%; NS1 function inh: 11µM*; Flu NS1 inh: 3; Flu PR8 replic: 7.7

How did COc1ccc(NS(=O)(=O)c2ccc(OC)c(NC(=O)CCC3CCCC3)c2)cc1 do in these assays?
AMA1-RON2 inh: -7%[11.6 µM]; FBPA Giardia inh: 0%; LmPK inh: 0%; Tb PYK inh: -7%; NS1 function inh: inconclusive; Flu NS1 inh: 7

Results for CNC(=O)c1ccccc1S(=O)(=O)c1ccccc1C#N ?
AMA1-RON2 inh: 3%; FBPA Giardia inh: 5%; LmPK inh: 11%; Tb PYK inh: 5%; NS1 function inh: inconclusive; Flu NS1 inh: 22

Results for O=C(Nc1ccccc1Cl)c1ccc2ccccc2c1 ?
AMA1-RON2 inh: 18%; FBPA Giardia inh: -4%; LmPK inh: -1%; Tb PYK inh: 2%; NS1 function inh: -2%

What do the screens show for `Cc1ccc(-c2csc(NC(=O)c3ccc(S(=O)(=O)N4CCc5ccccc54)cc3)n2)cc1`?
AMA1-RON2 inh: -8%; FBPA Giardia inh: -8%; LmPK inh: 6%; Tb PYK inh: -2%; NS1 function inh: 7%

How did CCOC(=O)N1CCN(C(=O)CCC(=O)N2CCOc3ccc(C)cc32)CC1 do in these assays?
AMA1-RON2 inh: 0%; FBPA Giardia inh: 2%; LmPK inh: -2%; Tb PYK inh: -5%; NS1 function inh: 5.6µM*; Flu NS1 inh: -7

How did N#CCC(=O)N/N=C/c1ccc(N2N=C(c3ccccc3)CC2c2ccccc2)cc1 (stereo unspecified) do in these assays?
AMA1-RON2 inh: 123%; FBPA Giardia inh: -8%; LmPK inh: 10%; Tb PYK inh: 0%; NS1 function inh: 1.1µM*; Flu NS1 inh: -33

Results for Cn1cc(C(=O)N2CCN(C(=O)c3ccco3)CC2)c2c3ccccc3n(C)c2c1=O ?
AMA1-RON2 inh: -1%; FBPA Giardia inh: 4%; LmPK inh: 3%; Tb PYK inh: -4%; NS1 function inh: 4µM*; Flu NS1 inh: -7

How did CCC(C)NC(=O)c1cc(CC(C)C)on1 (stereo unspecified) do in these assays?
AMA1-RON2 inh: 0%; FBPA Giardia inh: -1%; LmPK inh: -7%; Tb PYK inh: 0%; NS1 function inh: inconclusive; Flu NS1 inh: -17

What do the screens show for `CC1C(=O)OC2C(O)C34C5CC(C(C)(C)C)C36C(OC(=O)C6O)OC4(C(=O)O5)C12O` (stereo unspecified)?
FBPA Giardia inh: 9%

What do the screens show for `CC(=O)N=c1n(C)c2ccccc2n1CCOc1ccccc1`?
AMA1-RON2 inh: 9%; FBPA Giardia inh: 2%; LmPK inh: -8%; Tb PYK inh: -7%; NS1 function inh: inconclusive; Flu NS1 inh: -6

How did Cc1ccc(NC(=O)c2noc3c2CCC3)cc1C do in these assays?
AMA1-RON2 inh: 0%; FBPA Giardia inh: -6%; LmPK inh: 11%; Tb PYK inh: -16%

Results for O=C(C1CCCC1)N1CCC(CC2CC(c3cccc(Br)c3)=NO2)(C(=O)NCC2CCCCC2)CC1 (stereo unspecified) ?
AMA1-RON2 inh: 0%; FBPA Giardia inh: 1%; LmPK inh: 2%; Tb PYK inh: 0%; NS1 function inh: 22µM*; Flu NS1 inh: -19

What do the screens show for `COc1ccc(-c2nc(=S)c3c([nH]2)Oc2ccc(C)cc2C3)cc1O`?
AMA1-RON2 inh: 1%; FBPA Giardia inh: 7%; LmPK inh: 0%; Tb PYK inh: 4%; NS1 function inh: 10µM*; Flu NS1 inh: -6

What do the screens show for `Cc1c(C(=O)NCc2ccccc2)sc2nc3n(c(=O)c12)CCCCC3`?
Tb PYK inh: 2%

What do the screens show for `Cc1ccc(C(=O)O)cc1NC(=S)NC(=O)C(c1ccccc1)c1ccccc1`?
AMA1-RON2 inh: 22%; FBPA Giardia inh: 24%; LmPK inh: -5%; Tb PYK inh: -6%; NS1 function inh: inconclusive; Flu NS1 inh: 6

What do the screens show for `C/C(=N\NC(=O)c1c(Cl)c(C)nn1C)c1ccc(NC(=O)C2CCC2)cc1`?
AMA1-RON2 inh: 69%; LmPK inh: -4%; Tb PYK inh: 2%; NS1 function inh: -1%

What do the screens show for `CC(=O)c1cccc(NS(=O)(=O)c2ccc(N/C=C/C(=O)c3ccc(F)cc3)cc2)c1`?
AMA1-RON2 inh: 3%; FBPA Giardia inh: -3%; LmPK inh: 5%; Tb PYK inh: 1%; NS1 function inh: inconclusive; Flu NS1 inh: -20

What do the screens show for `CC(C)CC(=O)Nc1nnn(C)n1`?
AMA1-RON2 inh: 4%; FBPA Giardia inh: 1%; LmPK inh: -7%; Tb PYK inh: 14%; NS1 function inh: 10µM*; Flu NS1 inh: 15

Results for CC1CCC2(CC1)NC(=O)N(Cc1nc(-c3ccccc3)no1)C2=O (stereo unspecified) ?
AMA1-RON2 inh: 1%; FBPA Giardia inh: 3%; LmPK inh: 0%; Tb PYK inh: -7%; NS1 function inh: 8.9µM*; Flu NS1 inh: -1; Flu PR8 replic: 8.5

What do the screens show for `COc1ccc2c(c1)nc(NCCO)n2C`?
AMA1-RON2 inh: 4%; FBPA Giardia inh: -7%; LmPK inh: 2%; Tb PYK inh: -7%; NS1 function inh: 3.5µM*; Flu NS1 inh: -2

Results for O=C(Cc1c(F)cccc1Cl)OCN1C(=O)c2ccccc2C1=O ?
AMA1-RON2 inh: -3%; FBPA Giardia inh: 1%; LmPK inh: -4%; Tb PYK inh: -9%; NS1 function inh: 2.2µM*; Flu NS1 inh: -6

Results for COCCn1c(=O)c(CCc2ccccc2)nc2cnc(N(C)C)nc21 ?
FBPA Giardia inh: -1%

Results for CC(=O)OC[C@@H]1O[C@@H](O/N=C2/C[C@@H](O)[C@@H](O)[C@@H]3[C@@H]4C(=O)N(C(C)(C)C)C(=O)[C@H]4CC[C@@H]23)[C@H](OC(C)=O)[C@H](OC(C)=O)[C@@H]1OC(C)=O ?
FBPA Giardia inh: -2%[12.9 µM]

Screening data as filed in PubChem.
